According to PubChem BioAssay AID803 (The Scripps Research Institute Molecular Screening Center, 2007):
Hit rate of the full screen: of about 140,000 compounds, about 680 (0.49%) were called active. No stated cut-off is given here; in the data, active means activation above about 5% (passing the limit was not always enough); inactive means the rest. The full list was thinned out, with actives kept by preference.

Target: Galanin receptor type 2 (Homo sapiens) (UniProt O43603)
Assay: human galanin receptor 2 activators – cell-based, primary screen (AID 803);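 further: 0% = vehicle buffer wells and 100% = reference agonist at full effect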
Details: GALR2-expressing cells, agonist activation read-out; hits give high values; concentration not given here

Sequence of Galanin receptor type 2 (Homo sapiens) (O43603 whole entry, looked up): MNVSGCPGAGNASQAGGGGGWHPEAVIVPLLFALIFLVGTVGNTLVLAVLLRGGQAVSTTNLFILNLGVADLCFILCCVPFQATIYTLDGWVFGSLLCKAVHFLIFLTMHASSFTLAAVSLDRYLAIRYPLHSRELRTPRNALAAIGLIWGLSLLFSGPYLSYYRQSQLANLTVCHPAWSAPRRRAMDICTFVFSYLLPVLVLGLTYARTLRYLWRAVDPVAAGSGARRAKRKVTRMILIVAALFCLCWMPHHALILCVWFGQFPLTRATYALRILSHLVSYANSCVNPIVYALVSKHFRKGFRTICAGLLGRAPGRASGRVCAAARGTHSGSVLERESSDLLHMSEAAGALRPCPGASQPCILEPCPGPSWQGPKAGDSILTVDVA

Row | Compound | activation
1 | COc1cc(Cn2c(N)c(C(=O)NCc3ccco3)c3nc4ccccc4nc32)cc(OC)c1OC | 25% (active)
2 | CC(=O)c1c(C)n(C(C)C)c2ccc(O)cc12 | 0.6% (inactive)
3 | CN1CCN(C(=S)SCC(=O)Nc2ccc(Cl)cc2C(=O)c2ccccc2)CC1 | -0.06% (inactive)
4 | Cc1cccc(N2C(=O)NC(=O)/C(=C\c3cnn(-c4ccccc4)c3)C2=O)c1 | 34.2% (active)
5 | O=C1NC(=O)N(c2ccc(F)cc2)C(=O)/C1=C/c1ccc2c(c1)CCCN2Cc1ccccc1 | -0.69% (inactive)
6 | Cc1ccc(-n2c(-c3ccc([N+](=O)[O-])cc3)nc3ccccc3c2=O)cc1 | -0.79% (inactive)
7 | CCOP(=O)(OCC)C(NC(=O)c1ccc(C)cc1)C(Cl)(Cl)Cl (stereo not given) | -0.73% (inactive)
8 | CCOC(=O)c1c(N)n(CCN2CCOCC2)c2nc3ccccc3nc12 | 1.16% (inactive)
9 | CCOC(=O)c1c(N)n(Cc2ccccc2)c2nc3ccccc3nc12 | -0.61% (inactive)
10 | COc1c(O)ccc2c1-c1c3c(cc4c1C(C2)N(C)CC4)OCO3 (stereo not given) | -1.66% (inactive)
